The results in this text go back to PubChem BioAssay AID2263 (National Center for Advancing Translational Sciences (NCATS), 2010).

Some of the results follow. Records with an inconclusive call do not appear. Activity calls are given as the source filed them. Calls come from the whole dose curve; as a rule, active = well fitted inhibition curve with a large enough effect; inconclusive = small, poorly fitted or top-dose-only effect, or effect the other way; inactive = flat fitted curve, though single readings scatter.

The target in this test is Pyruvate kinase PKM (Homo sapiens) (UniProt P14618). The test is described as follows: Confirmation Concentration-Response Assay for Inhibitors of Human Muscle isoform 2 Pyruvate Kinase. Particulars: purified hPK-M2, Kinase-Glo ATP luminescence, 1 h; series mostly up to 57.5 µM. From the text: NIH Chemical Genomics Center [NCGC] Matthew G. Vander Heiden, M.D., Ph.D. [Harvard Medical School, 77 Avenue Louis Pasteur, Boston, MA 02115] MLPCN Grant: 1 R03 MH085679-01 NCGC Assay Overview: Human pyruvate kinase muscle 2 (hPK-M2) enzyme was supplied as a highly purified (>95% pure) preparation from Harvard Medical School and assayed for its ability to generate ATP from ADP using phosphoenolpyruvate (PEP) as a substrate. ATP generation was detected in a coupled reaction by luciferase-mediated luminescence, an ATP-dependent process. Pyruvate kinase substrates, PEP and ADP, were present in the assay at Km and approximately 10-fold below Km respectively. The enzyme was assayed at an intermediate level of activity to screen for both inhibitors and activators.
Sequence of Pyruvate kinase PKM (Homo sapiens) (P14618 whole entry, looked up, canonical isoform): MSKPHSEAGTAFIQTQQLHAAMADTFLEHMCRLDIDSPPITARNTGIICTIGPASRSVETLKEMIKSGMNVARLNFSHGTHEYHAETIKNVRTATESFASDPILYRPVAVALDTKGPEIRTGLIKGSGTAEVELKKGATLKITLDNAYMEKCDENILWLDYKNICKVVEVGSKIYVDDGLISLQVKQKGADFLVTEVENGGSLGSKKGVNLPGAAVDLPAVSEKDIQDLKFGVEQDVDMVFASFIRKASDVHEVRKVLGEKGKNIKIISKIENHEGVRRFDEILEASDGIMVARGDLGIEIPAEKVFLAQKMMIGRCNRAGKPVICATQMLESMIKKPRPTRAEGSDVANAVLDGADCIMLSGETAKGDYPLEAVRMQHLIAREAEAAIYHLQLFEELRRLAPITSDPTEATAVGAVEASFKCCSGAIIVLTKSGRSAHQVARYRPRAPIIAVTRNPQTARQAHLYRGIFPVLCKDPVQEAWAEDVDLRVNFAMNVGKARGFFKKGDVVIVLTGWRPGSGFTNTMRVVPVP
NCGC Assay Protocol Summary: Three uL of substrate mix (at r.t.) in assay buffer (50 mM Imidazole pH7.2, 50 mM KCl, 7 mM MgCl2, 0.01% Tween 20, 0.05% BSA) was dispensed into white solid bottom 1,536 well microtiter plates so that the final concentrations of substrates in the assay were 0.1 mM ADP and 0.5 mM PEP. 23 nL of compound were delivered by a pin tool and 1 uL of enzyme mix in assay buffer (4 degree Celsius) was added. […] Two uL of detection mix (Kinase-Glo, Promega; at 4 degree Celsius protected from light) was added and luminescence read by a ViewLux (Perkin Elmer) at 5 second exposure/plate. […]
`Cc1ccc(-c2nc3ccccn3c2Nc2ccc(F)cc2)o1`: the call was inactive.
